# Screening data from PubChem BioAssay.
# A selection: hits, their analogues and other compounds. The true share with any hit is near 7.4%.
# Luc counter = blocks Kinase-Glo luciferase, a counter-screen artifact; Q27757; Kinase-Glo luciferase, ATP luminescence, 8 min; Potency, µM (top dose mostly 38.3 µM), for inactives: top-dose activity change, negative = inhibition, most hits filed as inhibitors; 200,000 tested, 0.28% active; also: % is scaled to controls: 0 for no effect and ±100 for the full control effect; nearly all actives have a fitted effect of over 60% in size
#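 Recombinant Kinase-Glo luciferase, 10 uM ATP (linear range), luciferin; imidazole pH 7.2 / KCl / MgCl2 / Tween / BSA buffer; 8 min RT; luminescence.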
# Rab9 prom act = activates the Rab9 promoter; Huh7 Rab9 promoter-luciferase reporter, luminescence, 24 h; Potency, µM (series often up to 9.22 µM), inactives show top-dose activation, negative = inhibition, most hits filed as activators; 320,000 tested, 2.8% active; also: % of control where 0% means no effect; nearly all actives have a fitted effect of over 60% in size
#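 Promoter activation is measured as luciferase luminescence in Huh7 cells stably transfected with a Rab9 promoter–luciferase construct, following 24 h compound exposure at 37 °C and 10 min reagent incubation at ambient temperature.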
# ELG1 genotoxic = genotoxicity induction in ELG1-luciferase HEK293T cells; 330,000 tested, 1.3% active; Potency, µM (series often up to 46 µM), for inactives: at the highest dose activity change, positive = activation, most hits filed as activators; HEK293T ELG1-luciferase reporter, luminescence, 16 h; also: % of control where 0% means no effect; nearly all actives have a fitted effect of over 60% in size
#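 Quantitative HTS format in 1536-well plates. HEK293T ELG1-luciferase reporter cells receive test compound and are incubated 16 hr at 37 °C, 5% CO2; ONE-Glo added, 30 min room temperature, then luminescence read.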
# SMN2 splice up = enhancers of SMN2 splice variant expression; HEK293 SMN2-luciferase splicing reporter, luminescence, 30-36 h; Potency, µM (titrated, usually from 46.1 µM), for the others: top-dose activity change, positive = activation, hits mostly activators; 210,000 tested, 2.8% active; also: % of control where 0% means no effect; nearly all actives have a fitted effect of over 55% in size
#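 qHTS luciferase splicing reporter: luminescence rises when SMN2 exon 7 is included in transfected HEK293 cells. Compound exposure lasted 30-36 h at 37C, with 4.5 mM final sodium butyrate as control, followed by a ONE-Glo read.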
# FLuc modulator = firefly luciferase modulation, counter-screen for miR-21 project; AID 588342; purified FLuc, Km substrates, luminescence inhibition; 360,000 tested, 6.9% active; P08659; Potency, µM (titrated, usually from 57.5 µM), without a hit: at the top dose activity change, negative = inhibition, most hits filed as inhibitors;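 also: plate controls were vehicle for no effect and reference inhibitor for full effect; nearly all actives have a fitted effect of over 55% in size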
# Target sequence (P08659 whole entry, looked up): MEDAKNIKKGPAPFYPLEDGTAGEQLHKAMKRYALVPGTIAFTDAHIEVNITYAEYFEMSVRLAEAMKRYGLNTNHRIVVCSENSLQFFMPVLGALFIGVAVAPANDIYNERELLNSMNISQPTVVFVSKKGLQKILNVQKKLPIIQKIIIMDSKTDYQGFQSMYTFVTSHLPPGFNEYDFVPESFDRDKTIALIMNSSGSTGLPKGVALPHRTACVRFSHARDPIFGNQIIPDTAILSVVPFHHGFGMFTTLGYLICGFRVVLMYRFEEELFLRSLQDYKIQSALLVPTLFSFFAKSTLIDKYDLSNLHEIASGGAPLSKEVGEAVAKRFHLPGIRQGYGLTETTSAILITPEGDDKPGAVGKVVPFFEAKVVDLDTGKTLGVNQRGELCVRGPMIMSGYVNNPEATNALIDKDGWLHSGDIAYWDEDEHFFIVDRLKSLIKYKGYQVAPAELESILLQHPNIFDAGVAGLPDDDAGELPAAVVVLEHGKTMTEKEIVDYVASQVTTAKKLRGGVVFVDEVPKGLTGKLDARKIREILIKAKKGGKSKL
#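 Biochemical qHTS of compounds, final roughly 60 µM downward over six points, against 10 nM purified firefly luciferase using Km concentrations of substrates (10 uM D-luciferin, 10 uM ATP) in Tris acetate pH 7.5 buffer; luminescence output.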
# NPC1 promoter act = activators of NPC1 promoter; Huh7 NPC1 promoter luciferase reporter, 24 h; Potency, µM (doses to about 9.22 µM), for inactives: at the top dose activation, hits mostly activators; 320,000 tested, 2.4% active; AID 485313; also: % of control where 0% means no effect; nearly all actives have a fitted effect of over 60% in size
#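 Luciferase expression driven by the NPC1 promoter was measured in stably transfected Huh7 cells after a 24 h compound incubation, using a luciferase reagent and a luminescence read.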
# An asterisk follows results filed as active; ? = inconclusive; . = not tested or not shown; [ ] = remark or other dose. Calls follow the shape of the dose curve; as a rule, active = well fitted curve in the direction sought with a large enough effect; inconclusive = small, poorly fitted or top-dose-only effect, or another doubt; inactive = no such curve, though single readings can be large; an effect the other way counts as inactive or inconclusive. Potency is read from the fitted curve at half-maximal effect.
SMILES,Luc counter,Rab9 prom act,ELG1 genotoxic,SMN2 splice up,FLuc modulator,NPC1 promoter act
CCOC(=O)Cc1csc(N/N=C/c2ccccc2)n1,2%,20%,9%,3%,15µM*,29%
CCN(CC)S(=O)(=O)c1ccc2c(c1)nc(CN(C)C(=O)c1cccc(Cl)c1)n2C,.,.,.,.,-10%,.
Cc1ccc(Nc2nc(N)nc(COC(=O)C3=COCCO3)n2)cc1,.,2.8µM*,?,.,13µM*,2µM*
Cc1ccc(NC(=O)c2ccc(OC(F)F)cc2)cc1S(=O)(=O)N(C)C,-6%,0%,1%,-55%,9.5µM*,8%
O=C(COc1ccc2c(c1)OCO2)Nc1nccs1,.,0.45µM*,2.3µM*,.,1.7µM*,0.4µM*
CC(C)(C)C(=O)Nc1ccc(C(=O)Nc2cccnc2)cc1,0%,4µM*,21µM*,?,21µM*,?
S=c1[nH]nc(-c2ccncc2)n1/N=C/C=C/c1ccccc1,.,-1%,-12%,.,?,-1%
COc1ccc(-c2cc(-c3n[nH]c(=S)n3-c3ccccc3OC)[nH]n2)cc1,1%,-1%,8%,16%,?,0%
Clc1nc(Nc2ccccc2)nc(Nc2ccccc2)n1,-3%,5%,7%,-15%,24µM*,0%
O=C(N/N=C/c1cn(-c2cccs2)nc1-c1ccccc1)c1ccccc1O,?,-4%,-2%,.,9.5µM*,-2%
CC(C)(C)c1ccc(C(=O)NC(=S)NCc2cccnc2)cc1,-1%,3%,-3%,-40%,24µM*,13%
COc1ccc2nc(N3CCC(O)CC3)c(C#N)cc2c1,-2%,5%,6%,-9%,15µM*,19%
O=C(CCCC(=O)OCC(=O)c1cccs1)Nc1ccc(Oc2ccccc2)cc1,-3%,-2%,-3%,5%,21µM*,1%
O=c1cc(-c2ccc(O)c(O)c2)oc2ccccc12,-9%,.,.,14µM*,.,.
CN(C)S(=O)(=O)c1ccc(SCC(=O)Nc2ccc3c(c2)OCCO3)nc1,.,-1%,1%,.,21µM*,11%
O=C1/C(=C/c2ccccc2)Oc2cc(OC(=O)N3CCOCC3)ccc21,-1%,20%,9%,?,13µM*,?
Cc1ccc(-c2csc(NC(=O)COC(=O)c3cccc(S(=O)(=O)N4CCOCC4)c3)n2)cc1,.,2.5µM*,?,.,11µM*,3.2µM*
COc1cc(Cl)c(C)cc1NC(=O)c1ccc2c(c1)OCO2,.,?,6%,.,-17%,?
C[C@@H](SCc1ccccc1)C(=O)O,0%[7.66 µM],.,.,-6%[9.22 µM],.,.
Cc1ccc(C)n1-c1ccc(-c2nnco2)cc1,0%,2%,10%,7%,-16%,0%
COc1ccc2ccccc2c1/C=N\NC(=O)c1ccc(C)s1,.,-1%,1%,.,12µM*,3%
O=C(O)c1ccc(N/N=C/c2cccc3cccnc23)cc1,.,0.28µM*,?,.,0.76µM*,0.32µM*
Cc1cc(=O)[nH]c(SCC(=O)N2CCN(C(=O)c3ccco3)CC2)n1,.,.,-1%,.,.,.
O=C(O)c1cccc(NC(=O)c2cn(-c3ccccc3)nc2-c2cc3ccccc3o2)c1,3%,9%,9%,21%,4.3µM*,3%
COc1ccc(Cn2c(=O)c3oc4ccccc4c3n(CC(=O)Nc3c(C)cccc3C)c2=O)cc1,.,.,.,.,-1%,.
SMILES,Luc counter,Rab9 prom act,ELG1 genotoxic,SMN2 splice up,FLuc modulator,NPC1 promoter act
CCCOc1ccc(-c2nonc2NC(=O)c2oc3ccc(Cl)cc3c2C)cc1OCCC,.,.,.,4%,-19%,.
CCOC(=O)c1cc(-c2ccc(OC)cc2)n(CCC(=O)NC2CCC(C)CC2)c1C (configuration not stated),.,.,.,.,0%,.
O=C(Nc1ccc2c(c1)OCO2)c1cc(-c2cccnc2)nc2ccccc12,-2%,21%,-5%,-5%,?,12%
Cc1cccc(-n2ncc3c(N(C)Cc4ccccc4)ncnc32)c1,.,3.5µM*,?,.,2.4µM*,4µM*
Cc1ccc(CSc2nnc(SCC(=O)N/N=C/c3c(C)nn(-c4ccccc4)c3C)s2)cc1,-1%,?,-13%,9%,4.3µM*,?
Cc1ccccc1CCNC(=O)c1cc2ccccn2n1,.,.,.,.,11µM*,.
Cc1oc2ncn(C)c(=O)c2c1C(=O)N(C)c1ccccc1F,.,.,.,.,1%,.
CNS(=O)(=O)c1ccc(NC(=O)c2ccc(Cl)cc2Cl)cc1,11%,3%,0%,-9%,-13%,-4%
CCN(Cc1ccncc1)C(=O)c1cc(COc2ccc(C)c(C)c2)on1,.,5%,-1%,.,-17%,-3%
O=C(O)c1cc2c(ccc3ccccc32)o1,3%,5%,2%,.,17µM*,1%
O=C1NC(c2ccccc2Cl)Nc2ccccc21 (configuration not stated),-1%,-7%,1%,?,2%,-15%
Cc1ccc(OCC(O)C(C)NC(C)C)c2c1CCC2 (configuration not stated),-3%,.,.,-26%,.,.
CCN(Cc1ccccc1)C(=O)Cn1c(=O)oc2cc(S(=O)(=O)N3CCCCCC3)ccc21,.,.,.,22%,1%,.
Fc1ccc(-c2noc(-c3ccc4c(c3)CCO4)n2)cc1,.,0.4µM*,?,.,0.54µM*,?
Cc1ccc(C)c(N2CCN(S(=O)(=O)c3ccc(-c4cnc(C5CC5)o4)cc3)CC2)c1,.,.,.,.,-2%,.
CC(=O)Nc1ccc(NC(=S)Nc2ccccc2)cc1,2%,2%,0%,-7%,-5%,2%
COC(=O)C1=C(O)/C(=C\c2cc(C)n(-c3ccccc3C)c2C)N=C1C,-8%,?,5%,-12%,1.1µM*,?
COc1ccccc1Nc1nc2ccccc2n2cnnc12,.,0%,-1%,.,?,10%
COc1ccc2nc(N3CCC(C)CC3)c(C#N)cc2c1,3%,4µM*,?,20µM*,11µM*,?
CN(C)/C=C1/C(=O)N(c2ccc([N+](=O)[O-])cc2)N=C1c1ccccc1,-3%,?,?,10µM*,7.6µM*,?
CCN(CC)S(=O)(=O)c1ccc2c(c1)nc(CCC(=O)Nc1ccc(N3CCOCC3)cc1)n2C,-1%,1%,-1%,9%,17µM*,0%
N=c1oc2ccccc2cc1C(=O)Nc1cccc(F)c1,.,?,?,.,0.3µM*,3.2µM*
CCOc1ccccc1OC(=O)c1cc2ccccc2oc1=O,0%,-4%,5%,3%,?,2%
COC(=O)c1ccc(N=NN2CCOCC2)cc1,-2%,?,?,11µM*,17µM*,?
